# Data published in PubChem BioAssay (EPA / NIEHS).
# Where “and” joins values, the source holds several entries; their conditions need not be identical. Equal values may be shown once. Results filed as inconclusive are left out. Calls of active or inactive are those of the source. The calls were made as follows, unless noted: active = hit-call score of the fitted dose curve at least 0.9, where 1 is the maximum; inconclusive = response in the unintended direction; inactive = score below 0.9.
# System: not listed separately
# Assay: CCTE_Harrill_HTTr_Viability_PRF_DMEM_6hr: (Pilot) CCTE's 6-hour Cell Viability Assessment for the High-Throughput Transcriptomics (HTTr) Platform, in MCF-7 cells cultured phenol red-free DMEM + 10% charcoal-stripped fetal bovine serum, Harrill Lab (AID 2283976; active = hit-call score of the fitted dose curve at least 0.9, where 1 is the maximum; inactive = score below 0.9)
# Summary of the method: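 MCF-7 cells in phenol red-free DMEM with 10% charcoal-stripped FBS exposed 6 hours to an eight-point dilution series. Propidium iodide exclusion imaged; curves fitted bidirectionally against DMSO.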
row,SMILES,outcome
1,CCCN(CCOc1c(Cl)cc(Cl)cc1Cl)C(=O)n1ccnc1,inactive
2,O=C(O)C(F)(F)C(F)(F)C(F)(F)C(F)(F)C(F)(F)C(F)(F)C(F)(F)F,inactive
3,O=S(=O)(O)C(F)(F)C(F)(F)C(F)(F)C(F)(F)C(F)(F)C(F)(F)C(F)(F)C(F)(F)F,inactive

# System: not listed separately
# Assay: CCTE_Harrill_HTTr_Viability_PRF_DMEM_12hr: (Pilot) CCTE's 12-hour Cell Viability Assessment for the High-Throughput Transcriptomics (HTTr) Platform, in MCF-7 cells cultured in phenol red-free DMEM + 10% charcoal-stripped fetal bovine serum, Harrill Lab (AID 2283977; active = hit-call score of the fitted dose curve at least 0.9, where 1 is the maximum; inactive = score below 0.9)
# Summary of the method: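 MCF-7 cells in phenol red-free DMEM with 10% charcoal-stripped FBS exposed 12 hours to an eight-point dilution series. Viability assessed by high-content imaging of propidium iodide exclusion; bidirectional fit versus DMSO.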
row,SMILES,outcome
1,CCCN(CCOc1c(Cl)cc(Cl)cc1Cl)C(=O)n1ccnc1,inactive
2,O=C(O)C(F)(F)C(F)(F)C(F)(F)C(F)(F)C(F)(F)C(F)(F)C(F)(F)F,inactive
3,O=S(=O)(O)C(F)(F)C(F)(F)C(F)(F)C(F)(F)C(F)(F)C(F)(F)C(F)(F)C(F)(F)F,inactive

# System: not listed separately
# Assay: CCTE_Harrill_HTTr_Viability_PRF_DMEM_24hr: (Pilot) CCTE's 24-hour Cell Viability Assessment for the High-Throughput Transcriptomics (HTTr) Platform, in MCF-7 cells cultured in phenol red-free DMEM + 10% charcoal-stripped fetal bovine serum, Harrill Lab (AID 2283980; active = hit-call score of the fitted dose curve at least 0.9, where 1 is the maximum; inactive = score below 0.9)
# Summary of the method: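 MCF-7 cells in phenol red-free DMEM with 10% charcoal-stripped FBS, eight-point dilution series, 24 h exposure. Membrane integrity by propidium iodide exclusion with high content imaging; bidirectional fit vs DMSO.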
SMILES,AC50,outcome
CCCN(CCOc1c(Cl)cc(Cl)cc1Cl)C(=O)n1ccnc1,9.92 µM (active),
O=C(O)C(F)(F)C(F)(F)C(F)(F)C(F)(F)C(F)(F)C(F)(F)C(F)(F)F,,inactive
O=S(=O)(O)C(F)(F)C(F)(F)C(F)(F)C(F)(F)C(F)(F)C(F)(F)C(F)(F)C(F)(F)F,,inactive

# System: not listed separately
# Assay: CCTE_Harrill_HTTr_Apoptosis_DMEM_6hr: (Pilot) CCTE's 6-hour Apoptosis Assessment for the High-Throughput Transcriptomics (HTTr) Platform, in MCF-7 cells cultured in DMEM + 10% fetal bovine serum, Harrill Lab (AID 2283981; active = hit-call score of the fitted dose curve at least 0.9, where 1 is the maximum; inactive = score below 0.9)
# Summary of the method: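 Caspase-3/7 activation read by high content imaging with CellEvent Caspase 3/7 Green in MCF-7 cells (DMEM + 10% FBS), 6 h after dosing; eight-point dilution series. Bidirectional fitting relative to DMSO baseline.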
row,SMILES,outcome
1,CCCN(CCOc1c(Cl)cc(Cl)cc1Cl)C(=O)n1ccnc1,inactive
2,O=C(O)C(F)(F)C(F)(F)C(F)(F)C(F)(F)C(F)(F)C(F)(F)C(F)(F)F,inactive
3,O=S(=O)(O)C(F)(F)C(F)(F)C(F)(F)C(F)(F)C(F)(F)C(F)(F)C(F)(F)C(F)(F)F,inactive

# System: not listed separately
# Assay: CCTE_Harrill_HTTr_Apoptosis_DMEM_12hr: (Pilot) CCTE's 12-hour Apoptosis Assessment for the High-Throughput Transcriptomics (HTTr) Platform, in MCF-7 cells cultured in DMEM + 10% fetal bovine serum, Harrill Lab (AID 2283982; active = hit-call score of the fitted dose curve at least 0.9, where 1 is the maximum; inactive = score below 0.9)
# Summary of the method: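 MCF-7 cells in DMEM + 10% FBS, exposed 12 h to an eight-point dilution series; caspase-3/7 activation imaged with CellEvent Green. Bidirectional fit versus DMSO.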
row,SMILES,outcome
1,CCCN(CCOc1c(Cl)cc(Cl)cc1Cl)C(=O)n1ccnc1,inactive
2,O=C(O)C(F)(F)C(F)(F)C(F)(F)C(F)(F)C(F)(F)C(F)(F)C(F)(F)F,inactive
3,O=S(=O)(O)C(F)(F)C(F)(F)C(F)(F)C(F)(F)C(F)(F)C(F)(F)C(F)(F)C(F)(F)F,inactive

# System: not listed separately
# Assay: CCTE_Harrill_HTTr_Apoptosis_DMEM_24hr: (Pilot) CCTE's 24-hour Apoptosis Assessment for the High-Throughput Transcriptomics (HTTr) Platform, in MCF-7 cells cultured in DMEM + 10% fetal bovine serum, Harrill Lab (AID 2283983; active = hit-call score of the fitted dose curve at least 0.9, where 1 is the maximum; inactive = score below 0.9)
# Summary of the method: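 MCF-7 cells in DMEM + 10% FBS, eight-point dilution series, 24 h exposure. Caspase-3/7 activation imaged by high-content imaging with CellEvent Caspase 3/7 Green. Bidirectional curve fitting against DMSO baseline.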
row,SMILES,outcome
1,CCCN(CCOc1c(Cl)cc(Cl)cc1Cl)C(=O)n1ccnc1,inactive
2,O=C(O)C(F)(F)C(F)(F)C(F)(F)C(F)(F)C(F)(F)C(F)(F)C(F)(F)F,inactive
3,O=S(=O)(O)C(F)(F)C(F)(F)C(F)(F)C(F)(F)C(F)(F)C(F)(F)C(F)(F)C(F)(F)F,inactive

# System: not listed separately
# Assay: CCTE_Harrill_HTTr_Apoptosis_PRF_DMEM_6hr: (Pilot) CCTE's 6-hour Apoptosis Assessment for the High-Throughput Transcriptomics (HTTr) Platform, in MCF-7 cells cultured phenol red-free DMEM + 10% charcoal-stripped fetal bovine serum, Harrill Lab (AID 2283984; active = hit-call score of the fitted dose curve at least 0.9, where 1 is the maximum; inactive = score below 0.9)
# Summary of the method: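 MCF-7 cells in phenol red-free DMEM + 10% charcoal-stripped FBS, eight-point dilution series, 6 h exposure. Caspase-3/7 activation imaged by high-content imaging with CellEvent Caspase 3/7 Green; bidirectional fit versus DMSO baseline.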
row,SMILES,outcome
1,CCCN(CCOc1c(Cl)cc(Cl)cc1Cl)C(=O)n1ccnc1,inactive
2,O=C(O)C(F)(F)C(F)(F)C(F)(F)C(F)(F)C(F)(F)C(F)(F)C(F)(F)F,inactive
3,O=S(=O)(O)C(F)(F)C(F)(F)C(F)(F)C(F)(F)C(F)(F)C(F)(F)C(F)(F)C(F)(F)F,inactive

# System: not listed separately
# Assay: CCTE_Harrill_HTTr_Apoptosis_PRF_DMEM_12hr: (Pilot) CCTE's 12-hour Apoptosis Assessment for the High-Throughput Transcriptomics (HTTr) Platform, in MCF-7 cells cultured in phenol red-free DMEM + 10% charcoal-stripped fetal bovine serum, Harrill Lab (AID 2283985; active = hit-call score of the fitted dose curve at least 0.9, where 1 is the maximum; inactive = score below 0.9)
# Summary of the method: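 MCF-7 cells in phenol red-free DMEM with 10% charcoal-stripped FBS, eight-point dilution series, 12 h exposure. Caspase-3/7 activation imaged by high content imaging with CellEvent Green reagent; bidirectional fit vs DMSO.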
row,SMILES,outcome
1,CCCN(CCOc1c(Cl)cc(Cl)cc1Cl)C(=O)n1ccnc1,inactive
2,O=C(O)C(F)(F)C(F)(F)C(F)(F)C(F)(F)C(F)(F)C(F)(F)C(F)(F)F,inactive
3,O=S(=O)(O)C(F)(F)C(F)(F)C(F)(F)C(F)(F)C(F)(F)C(F)(F)C(F)(F)C(F)(F)F,inactive

# System: not listed separately
# Assay: CCTE_Harrill_HTTr_Apoptosis_PRF_DMEM_24hr: (Pilot) CCTE's 24-hour Apoptosis Assessment for the High-Throughput Transcriptomics (HTTr) Platform, in MCF-7 cells cultured in phenol red-free DMEM + 10% charcoal-stripped fetal bovine serum, Harrill Lab (AID 2283986; active = hit-call score of the fitted dose curve at least 0.9, where 1 is the maximum; inactive = score below 0.9)
# Summary of the method: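 MCF-7 cells in phenol red-free DMEM with 10% charcoal-stripped FBS, exposed 24 h across an eight-point dilution series. Caspase-3/7 activation imaged with CellEvent Green by high content imaging; bidirectional fitting against DMSO.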
row,SMILES,outcome
1,CCCN(CCOc1c(Cl)cc(Cl)cc1Cl)C(=O)n1ccnc1,inactive
2,O=C(O)C(F)(F)C(F)(F)C(F)(F)C(F)(F)C(F)(F)C(F)(F)C(F)(F)F,inactive
3,O=S(=O)(O)C(F)(F)C(F)(F)C(F)(F)C(F)(F)C(F)(F)C(F)(F)C(F)(F)C(F)(F)F,inactive

# System: DIO1 (gene 1733)
# Assay: CCTE_GLTED_hDIO1: CCTE's human Deiodinase 1 (DIO1) Inhibition Assay, Great Lakes Toxicology and Ecology Division (GLTED) Lab (AID 2283987);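 also: isolated human DIO1 enzyme in a cell-free setup rather than cells; enzyme activity read as free iodide liberated from substrate via Sandell-Kolthoff colorimetry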
# Summary of the method: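 Steps: human DIO1 enzyme plus test chemical, 3 h incubation; free iodide then quantified in a second Sandell-Kolthoff step by absorbance. DMSO served as negative control and baseline.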
row,SMILES,AC50
1,COP(=S)(OC)Oc1ccc(SC)c(C)c1,10.7 µM (active)
2,Oc1cc(Cl)ccc1Oc1ccc(Cl)cc1Cl,60.4 µM (active) [middle of 5 runs]
3,CCC(C)(NC(=O)c1cc(Cl)c(C)c(Cl)c1)C(=O)CCl (configuration not stated),16.1 µM (active)
4,O=S(=O)(O)C(F)(F)C(F)(F)C(F)(F)C(F)(F)C(F)(F)C(F)(F)C(F)(F)C(F)(F)F,173 µM (active) and 159 µM (active) and 170 µM (active)
5,N#Cc1c(Cl)c(Cl)c(Cl)c(C#N)c1Cl,30.1 µM (active)

# Target: Nucleoli Translocation, AR (gene 367) (UniProt P10275)
# Sequence (P10275 whole entry, looked up): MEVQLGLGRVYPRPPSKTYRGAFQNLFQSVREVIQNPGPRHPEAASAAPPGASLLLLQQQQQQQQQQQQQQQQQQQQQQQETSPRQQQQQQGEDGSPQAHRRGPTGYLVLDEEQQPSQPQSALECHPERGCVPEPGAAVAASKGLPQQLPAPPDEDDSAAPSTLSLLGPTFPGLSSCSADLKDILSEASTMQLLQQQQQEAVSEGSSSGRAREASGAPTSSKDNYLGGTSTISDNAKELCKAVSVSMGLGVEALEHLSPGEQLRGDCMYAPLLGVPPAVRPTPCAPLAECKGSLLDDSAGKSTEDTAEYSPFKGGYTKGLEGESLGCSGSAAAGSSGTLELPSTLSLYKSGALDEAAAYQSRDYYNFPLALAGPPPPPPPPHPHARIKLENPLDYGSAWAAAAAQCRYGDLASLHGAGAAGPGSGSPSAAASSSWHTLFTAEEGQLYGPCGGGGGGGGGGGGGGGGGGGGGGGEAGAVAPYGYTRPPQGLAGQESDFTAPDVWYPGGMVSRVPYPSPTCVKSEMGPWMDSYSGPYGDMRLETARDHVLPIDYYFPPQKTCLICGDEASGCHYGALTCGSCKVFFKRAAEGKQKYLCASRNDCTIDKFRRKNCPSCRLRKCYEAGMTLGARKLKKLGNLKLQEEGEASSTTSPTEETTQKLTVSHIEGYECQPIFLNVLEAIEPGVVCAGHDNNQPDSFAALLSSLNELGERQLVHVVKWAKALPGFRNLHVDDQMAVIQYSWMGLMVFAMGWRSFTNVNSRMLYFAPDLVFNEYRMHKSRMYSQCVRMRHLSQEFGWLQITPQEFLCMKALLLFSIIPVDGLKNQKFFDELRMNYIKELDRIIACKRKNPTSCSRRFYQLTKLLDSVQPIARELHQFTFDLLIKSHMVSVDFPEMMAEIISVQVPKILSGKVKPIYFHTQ
# Assay: UPITT_HCI_U2OS_AR_TIF2_Nucleoli_Antagonist: University of Pittsburgh U2OS Androgen Receptor-Transcriptional Intermediary Factor 2 (AR-TIF2) Antagonism High Content Imaging Assay for Nucleoli Translocation (AID 2283997)
# Summary of the method: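 U2OS cells expressing RFP-tagged human AR and GFP-tagged TIF2 were imaged by high-content fluorescence microscopy for red AR signal in the nucleolar region. Compounds were screened at 20 uM final (0.2% DMSO), with activity fitted relative to DHT as baseline.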
SMILES,AC50,outcome
O=S1OCC2C(CO1)C1(Cl)C(Cl)=C(Cl)C2(Cl)C1(Cl)Cl (configuration not stated),30.6 µM (active),
CCOC1Oc2ccc(OS(C)(=O)=O)cc2C1(C)C (configuration not stated),,inactive
O=[N+]([O-])c1c(Cl)c(Cl)c(Cl)c(Cl)c1Cl,20.6 µM (active),
O=C(O)CCCOc1ccc(Cl)cc1Cl,,inactive
Cc1[nH]c(=O)n(C(C)(C)C)c(=O)c1Cl,,inactive
Oc1ccc(Cl)cc1Cc1ccccc1,19.1 µM (active),
CCCN(CCC)c1c([N+](=O)[O-])cc(C(F)(F)F)cc1[N+](=O)[O-],,inactive
C[C@H]1[C@H](c2ccc(Cl)cc2)SC(=O)N1C(=O)NC1CCCCC1,27.4 µM (active),
O=[N+]([O-])/N=C1\NCCN1Cc1ccc(Cl)nc1,,inactive
C#CCN1C(=O)COc2cc(F)c(N3C(=O)C4=C(CCCC4)C3=O)cc21,,inactive
CCC(C)(C)C(=O)OC1=C(c2ccc(Cl)cc2Cl)C(=O)OC12CCCCC2,50 µM (active),

# Target: Nucleoli Translocation, AR (gene 367) (UniProt P10275)
# Assay: UPITT_HCI_U2OS_AR_TIF2_Nucleoli_Agonist: University of Pittsburgh U2OS Androgen Receptor-Transcriptional Intermediary Factor 2 (AR-TIF2) Agonism High Content Imaging Assay for Nucleoli Translocation (AID 2283998)
# Summary of the method: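 RFP-AR / GFP-TIF2 cells; cpds diluted in serum-free medium; single-point screen 20 uM final (0.2% DMSO), actives confirmed in triplicate; conc-response 0.195–50 uM final (0.5% DMSO). Readout: nucleolar red fluorescence, positive direction vs DMSO.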
SMILES,outcome,AC50
O=S1OCC2C(CO1)C1(Cl)C(Cl)=C(Cl)C2(Cl)C1(Cl)Cl (configuration not stated),inactive,
O=[N+]([O-])c1c(Cl)c(Cl)c(Cl)c(Cl)c1Cl,inactive,
O=C(O)CCCOc1ccc(Cl)cc1Cl,inactive,
Cc1[nH]c(=O)n(C(C)(C)C)c(=O)c1Cl,inactive,
Oc1ccc(Cl)cc1Cc1ccccc1,,13 µM (active)
C[C@H]1[C@H](c2ccc(Cl)cc2)SC(=O)N1C(=O)NC1CCCCC1,inactive,
O=[N+]([O-])/N=C1\NCCN1Cc1ccc(Cl)nc1,inactive,
C#CCN1C(=O)COc2cc(F)c(N3C(=O)C4=C(CCCC4)C3=O)cc21,inactive,
CCC(C)(C)C(=O)OC1=C(c2ccc(Cl)cc2Cl)C(=O)OC12CCCCC2,inactive,
